Reference: PubChem BioAssay (NCI)
About 83,000 compounds went through this panel and 20% of them were active in at least one assay; those are over-represented in the sample as a whole.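 Single-concentration screen, 48 h exposure, 96-well plates. Endpoint: percent growth. Below 10 = active.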 The source made the active and inactive calls.

Test system: MDA-MB-468 breast
Experiment: NCI-60 one-dose screen, 48 h (100 = growth as untreated, 0 = no growth, -100 = all killed)
Settings: 10 µM unless noted

| Compound | growth |
| --- | --- |
| CCCCCCCCCCCC1=NCCCN1CCCC | 101% (inactive) |
| COc1ccc2cc(-c3nn(-c4ccc(C(=O)O)cc4)cc3CO)ccc2c1 | 109% (inactive) |
| Fc1ccc(-c2nc(-c3nc4ncccc4[nH]3)cc3c2[nH]c2ccccc23)cc1F | 49.5% (inactive) |
| Fc1ccc(Cn2cc(CSc3nc4ccccc4o3)nn2)cc1 | 109% (inactive) |
| O=C1C(c2ccccc2)C2C=CC(C2)N1O (stereo unspecified) | 98.9% (inactive) |
| CCOC(=O)Nc1ccc2nc(Sc3ccc(Cl)cc3)sc2c1 | 0.385% (active) |
| N#Cc1ncc(-c2cc(F)ccc2F)c(NC2CCCCCC2)n1 | 90.3% (inactive) |
| COc1cc(-c2cc(-c3ccc(Nc4ccnc5cc(Cl)ccc45)cc3)nc(N3CCOCC3)n2)cc(OC)c1OC | -43.9% (active) |
| Cc1ccc(-c2nc(C#N)c(S(=O)(=O)N(C)CCO)o2)cc1 | 46.1% (inactive) |
| C(=C\c1n(Cc2ccc3ccccc3c2)c(-c2ccccc2)c(-c2ccccc2)[n+]1Cc1ccc2ccccc2c1)/c1ccccc1 | -70.8% (active) |
| Cc1nn2c(/C=C3/C(=O)Nc4cc(Cl)ccc43)c(-c3ccccc3)nc2s1 | 11% (inactive) |
| Cc1ccccc1CC(N)C(=O)O (stereo unspecified) | 117% (inactive) |
| Cn1cccc1-c1nc2c3c(ccc2[nH]1)C(=O)c1ccccc1C3=O | 10.9% (inactive) |
| CC/C(=C(\c1ccccc1)c1ccc(OCCN(C)C)cc1)c1ccccc1 | -13.3% (active) |
| COc1cc(C)cc(-c2c(-c3cc(N4CC(O)C4)nc(-c4cccnc4)n3)cnn2C)c1 | 80.2% (inactive) |
| O=C1CC(=O)OC(c2ccc([N+](=O)[O-])cc2)O1 | -49.7% (active) |
| COc1cc(/C=C/c2cc(O)c(C(C)=O)c(O)c2)cc2c1O[C@]1(C)CC[C@@H](O)C(C)(C)[C@H]1C2 | 77.6% (inactive) |
| CS(=O)(=O)Nc1ccc([N+](=O)[O-])cc1Oc1ccccc1 | 100% (inactive) |
| Nc1nsc(C(=O)c2ccc(O)cc2)n1 | 105% (inactive) |
| O=C(Nc1ccc(F)cc1)Nc1ccc(Cl)c([N+](=O)[O-])c1 | -3.78% (active) |
| Cc1ccc(NC(=O)CSc2nnc3n(Cc4ccccc4)c(=O)c4c(C)c(C(N)=O)sc4n23)cc1 | 107% (inactive) |
| COc1ccc(-c2cnc(N)nc2-c2ccc(OC)cc2O)cc1 | 92.5% (inactive) |
| COc1ccc2nc3cc(Cl)ccc3c(NCCNCC(O)CO)c2c1 (stereo unspecified) | -8.61% (active) |
| CC(C)Cn1cnc2c(=O)[nH]c(N)nc21 | 91.6% (inactive) |
| CC1(C)NC2=C(C(Nc3cccnc3)N1)C(c1ccc([N+](=O)[O-])cc1)C(C(=O)c1ccc(N=[N+]=[N-])cc1)O2 (stereo unspecified) | 115% (inactive) |
| CCCCCCC(C)(O)c1ccccc1 (stereo unspecified) | 117% (inactive) |
